# NOD2 RIPK2 PPI: NOD2-RIPK2 binding disruptors in cells, primary screen, fluorescence, CHO cells, BLA complementation | Receptor-interacting serine/threonine-protein kinase 2 (Homo sapiens), O43353 | CCF4 ratio | inhibition, % at 4.98 µM | 360,000 compounds, 0.38% hits; in the data active = inhibition above about 21%
# TLR4-MyD88 BLA: inhibitors of TLR4-MyD88 association in cells, primary screen, cell-based, HeLa CL3-4, BLA complementation, FRET ratio | Toll-like receptor 4 (Homo sapiens) + Myeloid differentiation primary response protein … | HeLa CL3-4 TLR4/MyD88 BLA complementation | inhibition, % at 8.4 µM | 200,000 compounds, 0.18% hits; in the data active = inhibition above about 25%
# TLR9-MyD88 inh: inhibitors of TLR9-MyD88 association in cells, primary screen, cell-based, CHO, BLA complementation, fluorescence; Toll-like receptor 9 (Homo sapiens) + Myeloid differentiation primary response protein …; CCF4 FRET ratio; inhibition, % at 4.98 µM; 340,000 compounds, 0.21% hits; AID 504734, 2011;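 active = inhibition above the mean over all tested compounds plus 3 SD, cut at about 21% in these data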
# Target sequence (Q99836 whole entry, looked up): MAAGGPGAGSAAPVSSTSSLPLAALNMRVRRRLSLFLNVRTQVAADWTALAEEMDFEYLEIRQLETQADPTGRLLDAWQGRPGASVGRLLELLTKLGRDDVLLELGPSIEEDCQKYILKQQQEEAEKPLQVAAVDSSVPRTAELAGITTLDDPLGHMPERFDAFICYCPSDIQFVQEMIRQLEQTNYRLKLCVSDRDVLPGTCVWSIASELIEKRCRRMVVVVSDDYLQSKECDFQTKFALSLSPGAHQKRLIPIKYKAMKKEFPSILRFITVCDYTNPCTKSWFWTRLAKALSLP
# Target sequence (Q9NR96 whole entry, looked up): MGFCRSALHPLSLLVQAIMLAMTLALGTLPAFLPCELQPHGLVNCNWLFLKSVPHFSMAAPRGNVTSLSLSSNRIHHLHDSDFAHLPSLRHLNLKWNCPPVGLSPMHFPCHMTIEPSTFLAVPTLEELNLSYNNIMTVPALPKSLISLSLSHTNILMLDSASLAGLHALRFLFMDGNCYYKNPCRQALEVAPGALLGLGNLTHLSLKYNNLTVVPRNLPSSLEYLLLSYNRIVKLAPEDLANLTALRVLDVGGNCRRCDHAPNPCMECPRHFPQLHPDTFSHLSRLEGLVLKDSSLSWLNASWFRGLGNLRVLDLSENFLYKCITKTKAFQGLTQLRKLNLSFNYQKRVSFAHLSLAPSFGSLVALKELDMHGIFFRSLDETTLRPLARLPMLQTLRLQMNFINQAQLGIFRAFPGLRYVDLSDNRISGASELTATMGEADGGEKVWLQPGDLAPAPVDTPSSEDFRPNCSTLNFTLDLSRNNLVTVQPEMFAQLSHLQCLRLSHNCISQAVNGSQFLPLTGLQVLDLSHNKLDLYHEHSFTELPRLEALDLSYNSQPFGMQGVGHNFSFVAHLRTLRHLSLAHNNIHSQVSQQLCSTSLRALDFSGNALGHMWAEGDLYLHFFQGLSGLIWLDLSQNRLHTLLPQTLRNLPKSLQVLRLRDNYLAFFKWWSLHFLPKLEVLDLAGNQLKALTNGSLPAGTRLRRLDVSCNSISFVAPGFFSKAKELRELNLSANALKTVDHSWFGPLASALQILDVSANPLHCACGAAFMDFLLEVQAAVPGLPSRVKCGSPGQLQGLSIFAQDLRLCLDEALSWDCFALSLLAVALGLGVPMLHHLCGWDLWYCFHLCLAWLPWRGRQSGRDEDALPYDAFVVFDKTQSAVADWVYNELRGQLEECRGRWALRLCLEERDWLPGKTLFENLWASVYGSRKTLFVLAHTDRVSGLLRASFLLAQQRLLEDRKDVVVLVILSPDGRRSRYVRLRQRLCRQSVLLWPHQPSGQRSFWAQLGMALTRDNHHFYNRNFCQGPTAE
# ABHD5-PLIN5 inh: ABHD5-PLIN5 interaction inhibitors, primary screen, cell lysate, split luciferase complementation, luminescence. Split G. princeps luciferase complementation, 4 h. inhibition, % at 4 µM. 360,000 compounds, 0.78% hits. AID 602281, 2012;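 active = inhibition above the mean inhibition across every tested compound plus 3 SD, cut at about 22% in these data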
# B2AR ag: beta2AR agonists driving receptor internalization, primary screen, cell-based, FAP fluorogen, flow cytometry; AID 504454, 2011; response, % (no concentration beside the values); Beta-2 adrenergic receptor (Homo sapiens), P07550; Am2.2-beta2AR cells; 340,000 compounds, 0.43% hits;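 active = response above a set limit, near 3 SD of response in nonfluorescent compounds, cut at about 42% in these data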
# Exocytosis inh: LAMP-1 surface exposure blockers, TALL-104 cells – cell-based, flow cytometry, MLPCN library, primary screen; TALL-104 LAMP-1 surface exposure; cells stimulated with thapsigargin and PMA; AID 651702, 2012; 360,000 compounds, 0.66% hits; inhibition, % at 10 µM;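 active = inhibition above about 55%, limit read from the data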
# ABHD5 PLIN5 conf: ABHD5-PLIN5 interaction inhibitors, confirmation, biochemical, luminescence | shares compounds with ABHD5-PLIN5 inh | inhibition, % at 4 µM | 2,200 compounds, 67% hits | AID 651612, 2012; in the data active = inhibition above about 23%
# HNF4 counter: HNF4 dimerization inhibitors, counter-screen for ABHD5-PLIN5 interaction inhibitor project, biochemical, split-luciferase complementation, luminescence | shares compounds with ABHD5-PLIN5 inh | inhibition, % at 4 µM | 2,200 compounds, 77% hits | AID 651674, 2012;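 active = mean inhibition across replicate wells exceeding the computed hit threshold, cut at about 13% in these data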;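 also: light from luciferase halves that rejoin when HNF4 fusion proteins dimerize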
# A number is an active result; n = inactive; x = no result given. An excerpt weighted towards active compounds, which were near 2% of everything screened.
SMILES,NOD2 RIPK2 PPI,TLR4-MyD88 BLA,TLR9-MyD88 inh,ABHD5-PLIN5 inh,B2AR ag,Exocytosis inh,ABHD5 PLIN5 conf,HNF4 counter
CCOC(=O)c1c(C)[nH]c(C(=O)COC(=O)/C=C/c2ccc(O)c(OC)c2)c1C,n,n,n,n,n,n,x,x
CC1(C(=O)NS(=O)(=O)c2ccccc2Cl)CCN1C(=O)c1ccco1 (configuration not stated),n,x,x,n,x,n,x,x
O=C(C=Cc1ccccc1O)c1ccccc1O,n,x,n,73.5,n,n,98.0,90.5
N#Cc1ccccc1OCc1cn(CC(=O)c2ccc(O)cc2)nn1,n,x,n,31,n,n,66,39
CSc1nnc(NC(=O)c2nc(S(=O)(=O)Cc3ccccc3F)ncc2Cl)s1,n,x,n,25,n,n,86,55
CCCS(=O)(=O)NC(=O)C1(C)CCCN(C(=O)c2cc(F)cc(F)c2)C1 (configuration not stated),n,x,x,n,x,n,x,x
COC(=O)CCC(=O)N(C)CC1CCCN(CCc2cccc(C(F)(F)F)c2)C1 (configuration not stated),n,x,n,n,n,n,x,x
CCN(CC)CCOCCOC(=O)C1(c2ccccc2)CCCC1,n,x,n,58,n,n,77,36
COc1cccc(-c2cc(CNC(=O)[C@H]3O[C@@H](n4ccc(=O)[nH]c4=O)[C@H](O)[C@@H]3O)no2)c1,n,x,x,n,x,n,x,x
O=C(/C=C/c1cccc([N+](=O)[O-])c1)NCc1ccc2c(c1)OCO2,n,n,n,n,n,n,x,x
CC(C)NC(C(=O)Nc1cc(Cl)cc(Cl)c1)c1ccccc1 (configuration not stated),n,n,n,54,n,n,n,n
COc1ccc(C(=O)C(=O)N2CCN(C(=O)OCc3ccccc3)CC2)cc1,n,x,x,n,x,n,x,x
O=C(C=Cc1cccc(O)c1)c1ccccc1O,n,x,n,44.6,56.0,n,93.5,75.1
O=C(Cn1cc(COc2ccccc2[N+](=O)[O-])nn1)c1ccc(O)cc1,n,x,n,n,n,n,x,x
O=C(/C=C/c1ccc(F)cc1)c1ccccc1Br,n,n,n,56,n,n,96,88
CCn1c(C)c(C)c2cc(C(=O)NCCc3ccco3)ccc21,n,x,n,30,n,n,n,16
CCOC(=O)Nc1cccc2ccccc12,n,n,n,n,n,n,x,x
CC(C)(C)n1nnnc1C(c1ccccc1)N1CCN(CCN2CCOCC2)CC1 (configuration not stated),n,x,x,n,x,n,x,x
CC1CC(C)CN(C(=O)CN2C(=O)NC(c3ccccc3)(c3ccccc3)C2=O)C1 (configuration not stated),n,x,n,34,n,n,n,n
Cc1ccc(SC(CC(=O)c2ccc(F)cc2)C(=O)O)cc1 (configuration not stated),n,x,n,84,n,n,24,70
O=C(Nc1ccc(F)cc1)C(CCc1ccccc1)N1CCN(Cc2c(F)cccc2Cl)CC1 (configuration not stated),n,x,x,n,x,n,x,x
O=C1c2ccccc2C(c2nnnn2-c2ccc3c(c2)OCCO3)N1CCCN1CCOCC1 (configuration not stated),n,x,x,n,x,n,x,x
CC(C)CNC(=O)C1(C)CCCN1C(=O)c1ccc2c(c1)CCO2 (configuration not stated),n,x,x,n,x,n,x,x
O=C1C(=O)C(Cl)=C(Cl)C(Cl)=C1Cl,n,x,x,27,x,n,51,29
Cc1nn(CCc2nc(-c3ccco3)cs2)c2[nH]c(=O)cc(C(F)(F)F)c12,n,n,n,41,n,n,n,16
SMILES,NOD2 RIPK2 PPI,TLR4-MyD88 BLA,TLR9-MyD88 inh,ABHD5-PLIN5 inh,B2AR ag,Exocytosis inh,ABHD5 PLIN5 conf,HNF4 counter
CCCCC1Cc2[nH][nH]c(=O)c2C(c2ccc(Cl)cc2)O1 (configuration not stated),n,x,x,28.1,x,n,n,25.2
CC(=O)Nc1cccc(C(=O)/C=C/c2ccc[nH]2)c1,n,x,n,n,n,n,x,x
CC(C)(C)c1cc(C(=O)NCC(=O)OCC(=O)c2cccc([N+](=O)[O-])c2)cc(C(C)(C)C)c1,n,n,n,n,n,n,x,x
C=CCNc1oc(-c2cccc(Cl)c2)nc1C#N,n,x,n,24,n,n,47,41
N#Cc1ncc(Cc2ccccc2)nc1C#N,n,x,n,30,n,n,46,21
COc1ccc(Cn2cc(CN3CC(N4CCCCC4)CS3(=O)=O)nn2)cc1 (configuration not stated),n,x,x,n,x,n,x,x
COc1ccc(/C=C2/CSC/C(=C/c3ccc(OC)c(OC)c3)C2=O)cc1OC,n,x,n,55,n,n,81,68
CC1CN(Cc2c(O)ccc3c2oc(=O)c2ccccc23)CC(C)O1 (configuration not stated),n,x,n,49,n,n,72,44
CC[n+]1ccc(/C=C/c2ccc(N(C)C)cc2)c2ccccc21,n,n,n,28,n,n,32,33
Cc1cc(C)c(C(=O)/C=C/C=C/c2ccccc2)c(=O)[nH]1,n,n,n,n,n,n,x,x
O=C(c1ccccc1NS(=O)(=O)c1ccc([N+](=O)[O-])cc1[N+](=O)[O-])N1O[C@@H]2C=C[C@H]1C2,n,x,n,27,n,n,49,74
CC(C)C[C@@H]1CN=C(N)N1C[C@@H]1CCCN1C[C@H](C)N1C[C@@H](Cc2ccccc2)N(CCc2ccc(Cl)c(Cl)c2)C1=N,n,x,n,27,n,n,n,n
Cc1nc2scc(-c3ccco3)c2c(=O)n1/N=C/N(C)C,n,n,n,42.6,n,n,n,28.9
Cc1nn(C)cc1C(=O)/C=C/c1ccc([N+](=O)[O-])cc1,n,n,n,n,n,n,x,x
O=C(/C=C/c1cccc([N+](=O)[O-])c1)c1ccc([N+](=O)[O-])o1,n,x,n,72,67,n,105,111
CC1(Oc2ccc(CC#N)cc2)CCN(Cc2ccc(-n3ccnc3)cc2)C1 (configuration not stated),n,x,x,n,x,n,x,x
COc1cc(C(=O)N2CCCC(c3cc(C(=O)NCc4ccccc4)no3)C2)cc(OC)c1C (configuration not stated),n,x,x,n,x,n,x,x
COCCNC(=O)c1cc(-c2ccccc2)sc1N,n,x,x,28,x,n,n,n
